Reference: the supplement of paper PMC10849652
The full data set covers some 8,800 targets. This sample favours those with a hit. About 0.5% of all pairs of compound and target were hits.

How the values were obtained:
Test in all cases: log2 fold change, soluble protein after heating vs DMSO (PISA); higher = thermal stabilisation; K562 lysate, 10 uM; active = over 0.2 and 3.5 SD of the protein, either way, in both replicates (recomputed)
[1] = compound: C1=CC=C(C=C1)[C@H](COC2=CC3=C(C=C2)NC(=O)N3)NC(=O)C4=CC=CN(C4=O)CC5=CC(=C(C=C5)F)F
In short: (§1)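 To prepare the extract, K562 pellets were dounce-homogenised in PBS pH 7.4 with 1 mM MgCl2, giving crude material at 1 mg/mL protein. This was treated with 10 μM compound for 30 min, then heated in aliquots for 3 min over 48°C-58°C before pooling and addition of NP-40 to 0.5% at 4°C. Centrifugation at 21,000xg for 90 min left soluble protein in the supernatant, which TMTpro 16plex LC-MS/MS quantified with equalised channel sums. Results are log-two fold changes in thermal stability compared with solvent controls, from duplicates.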

[2] = compound: CC1=C(SC2=C1C(=N[C@H](C3=NN=C(N32)C)CC(=O)N)C4=CC=C(C=C4)Cl)C
In short: as §1

[3] = compound: CC1=C2C(=CC=C1)N=C(N(C2=O)C3=CC=CC=C3C)CN4C=NC5=C(N=CN=C54)N
In short: as §1

[4] = compound: Cc1sc2c(c1C)C(c1ccc(Cl)cc1)=N[C@@H](CC(=O)OC(C)(C)C)c1nnc(C)n1-2
In short: as §1

[5] = compound: c1ccc([C@@H]2C[C@H]2NC2CCNCC2)cc1
In short: as §1

Measured: log2 fold change

ARMC6 (UniProt Q6NXE6)
inactive: [1] -0.046 | [2] -0.012 | [3] -0.017 | [4] 0.003 | [5] 0.043

ALG13 (UniProt Q9NP73)
inactive: [1] -0.015 | [2] -0.018 | [3] 0.09 | [4] 0.037 | [5] -0.087

ACIN1 isoform 5 (UniProt Q9UKV3)
inactive: [1] -0.002 | [2] 0.019 | [3] 0.013 | [4] -0.01 | [5] 0.012

ACAT1 (UniProt P24752)
inactive: [1] -0.007 | [2] 0.029 | [3] -0.016 | [4] 0.031 | [5] 0.024

ABCF2 isoform 2 (UniProt Q9UG63)
inactive: [1] -0.022 | [2] -0.011 | [3] 0.04 | [4] -0.019 | [5] 0.055

ANAPC7 (UniProt Q9UJX3)
Sequence of UniProt Q9UJX3 (Q9UJX3 whole entry, looked up): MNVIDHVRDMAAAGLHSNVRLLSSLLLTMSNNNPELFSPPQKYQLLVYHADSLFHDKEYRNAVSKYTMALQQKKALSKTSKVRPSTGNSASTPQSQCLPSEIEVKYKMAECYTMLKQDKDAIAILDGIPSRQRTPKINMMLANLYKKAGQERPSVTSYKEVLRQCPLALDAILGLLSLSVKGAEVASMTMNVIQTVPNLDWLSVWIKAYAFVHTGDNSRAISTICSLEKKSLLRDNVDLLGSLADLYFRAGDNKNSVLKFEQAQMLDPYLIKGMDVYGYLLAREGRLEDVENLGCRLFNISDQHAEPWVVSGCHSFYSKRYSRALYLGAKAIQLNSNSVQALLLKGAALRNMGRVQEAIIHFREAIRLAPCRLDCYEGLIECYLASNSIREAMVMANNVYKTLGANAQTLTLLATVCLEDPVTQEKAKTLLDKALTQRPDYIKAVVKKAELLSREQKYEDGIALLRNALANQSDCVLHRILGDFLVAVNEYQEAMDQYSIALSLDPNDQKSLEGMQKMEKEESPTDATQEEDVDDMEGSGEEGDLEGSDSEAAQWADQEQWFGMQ
inactive: [1] -0.008 | [2] -0.003 | [3] -0.002 | [4] 0.023 | [5] 0.048

ACTG1 (UniProt I3L4N8)
inactive: [1] -0.042 | [2] -0.082 | [3] -0.098 | [4] -0.245 | [5] 0.218

AGL (UniProt P35573)
inactive: [1] 0.022 | [2] 0.028 | [3] 0.036 | [4] 0.035 | [5] 0.086

APOBEC3C (UniProt Q9NRW3)
inactive: [1] -0.003 | [2] 0.032 | [3] 0.013 | [4] 0.014 | [5] -0.062

ACACA isoform 4 (UniProt Q13085)
inactive: [1] 0.001 | [2] 0.027 | [3] 0.019 | [4] 0.027 | [5] 0.085

APAF1 (UniProt O14727)
inactive: [1] -0.013 | [2] 0.004 | [3] 0.022 | [4] 0.012 | [5] 0.02

ARFGAP1 (UniProt Q8N6T3)
inactive: [1] 0.037 | [2] -0.091 | [3] 0.149 | [4] -0.081 | [5] -0.127

ACBD6 (UniProt Q9BR61)
inactive: [1] 0.014 | [2] 0.019 | [3] -0.009 | [4] -0.045 | [5] -0.022

ANP32E (UniProt Q9BTT0)
inactive: [1] 0.043 | [2] -0.005 | [3] -0.053 | [4] -0.038 | [5] 0.026

ARAF (UniProt P10398)
inactive: [1] 0.012 | [2] -0.002 | [3] -0.078 | [4] 0 | [5] 0.002

ADK, A0A5F9ZH76
inactive: [1] -0.136 | [2] 0.197

AKAP8L (UniProt Q9ULX6)
Sequence of UniProt Q9ULX6 (Q9ULX6 whole entry, looked up): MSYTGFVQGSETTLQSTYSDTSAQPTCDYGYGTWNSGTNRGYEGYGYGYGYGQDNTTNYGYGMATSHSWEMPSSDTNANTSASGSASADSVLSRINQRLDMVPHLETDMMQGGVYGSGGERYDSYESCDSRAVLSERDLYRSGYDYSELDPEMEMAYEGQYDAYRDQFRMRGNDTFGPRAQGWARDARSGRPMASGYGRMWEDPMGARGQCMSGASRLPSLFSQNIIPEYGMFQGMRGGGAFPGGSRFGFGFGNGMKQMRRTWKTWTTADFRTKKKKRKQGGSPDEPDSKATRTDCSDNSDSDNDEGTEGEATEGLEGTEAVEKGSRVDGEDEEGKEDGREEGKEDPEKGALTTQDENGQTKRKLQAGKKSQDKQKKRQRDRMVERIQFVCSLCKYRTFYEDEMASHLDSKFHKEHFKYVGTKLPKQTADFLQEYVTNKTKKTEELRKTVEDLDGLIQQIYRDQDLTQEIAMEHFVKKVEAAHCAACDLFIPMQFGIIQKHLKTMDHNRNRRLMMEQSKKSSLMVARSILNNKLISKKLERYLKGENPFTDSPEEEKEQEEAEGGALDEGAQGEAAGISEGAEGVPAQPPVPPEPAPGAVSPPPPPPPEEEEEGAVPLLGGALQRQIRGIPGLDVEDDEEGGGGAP
inactive: [1] 0.011 | [2] -0.005 | [3] -0.001 | [4] 0.018 | [5] -0.02

ARMCX3 (UniProt Q9UH62)
inactive: [1] 0.015 | [2] 0.009 | [3] 0.029 | [4] -0.074 | [5] 0.053

AMD1 (UniProt P17707)
inactive: [1] -0.027 | [2] 0.01 | [3] -0.017 | [4] 0.005 | [5] -0.019

AARS2 (UniProt Q5JTZ9)
inactive: [1] 0.014 | [2] -0.076 | [3] 0.026 | [4] 0.041 | [5] 0.045

ANXA11 (UniProt P50995)
active: [1] 0.23
inactive: [2] 0.028 | [3] 0.015 | [4] 0.015 | [5] 0.002

ADRM1 (UniProt Q16186)
Sequence of UniProt Q16186 (Q16186 whole entry, looked up): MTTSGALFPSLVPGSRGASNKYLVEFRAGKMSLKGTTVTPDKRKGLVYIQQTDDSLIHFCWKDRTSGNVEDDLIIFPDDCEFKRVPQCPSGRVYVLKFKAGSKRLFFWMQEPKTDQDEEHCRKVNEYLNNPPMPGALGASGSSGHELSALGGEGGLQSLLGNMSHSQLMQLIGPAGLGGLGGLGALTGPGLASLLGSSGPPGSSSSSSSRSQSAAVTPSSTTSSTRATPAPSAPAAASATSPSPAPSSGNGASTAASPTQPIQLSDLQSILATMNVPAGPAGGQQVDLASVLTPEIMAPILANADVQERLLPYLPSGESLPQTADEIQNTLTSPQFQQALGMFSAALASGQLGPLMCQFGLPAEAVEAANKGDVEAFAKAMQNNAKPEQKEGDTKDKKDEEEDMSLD
inactive: [1] -0.005 | [2] 0.007 | [3] -0.001 | [4] -0.026 | [5] 0.016

ABI1 isoform 9 (UniProt Q8IZP0)
inactive: [1] -0.013 | [2] -0.008 | [3] -0.006 | [4] -0.004 | [5] -0.117

ALDH6A1 (UniProt Q02252)
inactive: [1] 0.011 | [2] -0.111 | [3] 0 | [4] 0.02 | [5] -0.061

ANP32A (UniProt P39687)
inactive: [1] 0.007 | [2] 0.02 | [3] 0 | [4] 0.07 | [5] -0.033

AK2 (UniProt P54819)
inactive: [1] 0.046 | [2] -0.013 | [3] 0.01 | [4] 0.051 | [5] -0.015

ALG3 (UniProt Q92685)
inactive: [1] 0.002 | [2] -0.006 | [3] 0.048 | [4] -0.035 | [5] -0.127

ABCC5 (UniProt O15440)
inactive: [1] 0.087 | [2] -0.052 | [3] -0.108 | [4] -0.099 | [5] 0.115

ACADS (UniProt P16219)
inactive: [1] -0.015 | [2] 0.069 | [3] 0.054 | [4] 0.013 | [5] 0.003

ABCA3 (UniProt Q99758)
inactive: [1] 0.112 | [2] 0.038 | [3] 0.006 | [4] -0.01 | [5] -0.005

ANKRD40 (UniProt Q6AI12)
inactive: [1] 0.133 | [2] 0.072 | [3] 0.536 | [4] -0.156 | [5] 0.053

ASCC2 (UniProt Q9H1I8)
inactive: [1] 0.181 | [2] 0.063 | [3] -0.027 | [4] -0.019 | [5] 0.076

ASB6 (UniProt Q9NWX5)
inactive: [1] 0.012 | [2] 0.125 | [3] 0.005 | [4] 0.016 | [5] 0.028

AGO4 (UniProt Q9HCK5)
inactive: [1] 0.014 | [2] 0.022 | [3] 0.001 | [4] -0.011 | [5] -0.07

ACOX1 isoform 2 (UniProt Q15067)
inactive: [1] 0.035 | [2] -0.002 | [3] -0.026 | [4] -0.018 | [5] -0.037

AGTPBP1 (UniProt Q9UPW5)
inactive: [1] 0.131 | [2] -0.13 | [3] 0.051 | [4] -0.042 | [5] 0.03

AKAP11 (UniProt Q9UKA4)
inactive: [1] 0.025 | [2] -0.008 | [3] 0.059 | [4] -0.041 | [5] -0.012

ARHGEF2 (UniProt Q92974)
inactive: [1] 0.023 | [2] -0.007 | [3] 0.034 | [4] 0.008 | [5] 0.05

ABHD11 (UniProt Q8NFV4)
inactive: [1] 0.072 | [2] -0.031 | [3] 0.028 | [4] -0.021 | [5] -0.098

ABCF3 (UniProt Q9NUQ8)
inactive: [1] 0.002 | [2] -0.016 | [3] 0.031 | [4] 0.013 | [5] 0.06

ARL15 (UniProt Q9NXU5)
Sequence of UniProt Q9NXU5 (Q9NXU5 whole entry, looked up): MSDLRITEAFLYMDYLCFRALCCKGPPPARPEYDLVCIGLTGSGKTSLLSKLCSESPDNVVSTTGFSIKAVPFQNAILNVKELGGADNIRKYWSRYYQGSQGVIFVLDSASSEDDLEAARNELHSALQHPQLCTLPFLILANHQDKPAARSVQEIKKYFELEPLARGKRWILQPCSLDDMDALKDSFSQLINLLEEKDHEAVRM
inactive: [1] 0.02 | [2] -0.005 | [3] 0.018 | [4] -0.009 | [5] 0.269

ARMCX5 (UniProt Q6P1M9)
inactive: [1] 0.021 | [2] -0.07 | [3] 0.057 | [4] 0.036 | [5] -0.03

ANXA13 isoform 2 (UniProt P27216)
inactive: [1] 0.058 | [2] -0.041 | [3] -0.048 | [4] 0.17 | [5] 0.011

AKT2 (UniProt P31751)
inactive: [1] 0.011 | [2] 0.003 | [3] 0.031 | [4] 0.02 | [5] 0.028

ANKRD30B (UniProt Q9BXX2)
inactive: [1] -0.098 | [2] 0.112 | [3] 0.042 | [4] -0.125 | [5] -0.407

ANKRD10 (UniProt Q9NXR5)
Sequence of UniProt Q9NXR5 (Q9NXR5 whole entry, looked up): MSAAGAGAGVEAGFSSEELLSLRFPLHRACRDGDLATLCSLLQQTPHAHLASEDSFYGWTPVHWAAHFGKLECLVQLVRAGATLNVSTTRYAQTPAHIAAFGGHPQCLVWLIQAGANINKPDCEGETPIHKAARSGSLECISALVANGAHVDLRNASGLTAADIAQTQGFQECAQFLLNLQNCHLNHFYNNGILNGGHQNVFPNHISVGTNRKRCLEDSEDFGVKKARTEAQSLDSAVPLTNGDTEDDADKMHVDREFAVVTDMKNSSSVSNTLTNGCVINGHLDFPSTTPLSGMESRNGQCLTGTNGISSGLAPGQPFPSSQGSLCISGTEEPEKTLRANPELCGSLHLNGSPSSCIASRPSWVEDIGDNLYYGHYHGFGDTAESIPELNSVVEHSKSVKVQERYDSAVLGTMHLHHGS
inactive: [1] -0.131 | [2] -0.027 | [3] 0.025 | [4] 0.06 | [5] -0.019

ACADM isoform 2 (UniProt P11310)
inactive: [1] -0.071 | [2] -0.035 | [3] 0.043 | [4] 0.017 | [5] 0.013

AP4B1 (UniProt Q9Y6B7)
Sequence of UniProt Q9Y6B7 (Q9Y6B7 whole entry, looked up): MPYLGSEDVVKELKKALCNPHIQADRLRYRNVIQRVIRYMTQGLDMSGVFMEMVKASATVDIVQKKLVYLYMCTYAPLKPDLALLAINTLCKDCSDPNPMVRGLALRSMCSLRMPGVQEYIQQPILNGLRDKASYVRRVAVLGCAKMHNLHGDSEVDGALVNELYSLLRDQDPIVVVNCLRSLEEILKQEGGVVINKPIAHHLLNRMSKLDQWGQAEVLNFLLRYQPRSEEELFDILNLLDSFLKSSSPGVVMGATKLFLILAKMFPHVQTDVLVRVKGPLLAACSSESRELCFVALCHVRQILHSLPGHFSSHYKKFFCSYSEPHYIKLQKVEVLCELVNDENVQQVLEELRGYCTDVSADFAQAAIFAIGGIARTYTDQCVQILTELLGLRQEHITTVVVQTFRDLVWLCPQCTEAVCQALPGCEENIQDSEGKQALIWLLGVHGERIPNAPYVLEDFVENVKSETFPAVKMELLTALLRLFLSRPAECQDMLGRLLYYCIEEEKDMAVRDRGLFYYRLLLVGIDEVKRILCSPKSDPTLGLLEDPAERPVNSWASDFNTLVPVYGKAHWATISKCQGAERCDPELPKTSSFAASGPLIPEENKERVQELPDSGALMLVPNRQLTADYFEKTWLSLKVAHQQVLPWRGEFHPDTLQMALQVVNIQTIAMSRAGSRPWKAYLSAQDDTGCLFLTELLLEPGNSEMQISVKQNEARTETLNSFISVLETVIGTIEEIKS
inactive: [1] 0.02 | [2] 0.063 | [3] -0.025 | [4] 0.093 | [5] 0.03

AMMECR1 (UniProt Q9Y4X0)
inactive: [1] -0.014 | [2] 0.019 | [3] 0.064 | [4] -0.007 | [5] 0.036

AFF1 isoform 2 (UniProt P51825)
inactive: [1] -0.109 | [2] 0.133 | [3] -0.006 | [4] -0.087 | [5] -0.118

ALDH18A1 (UniProt P54886)
inactive: [1] -0.018 | [2] -0.032 | [3] 0.019 | [4] -0.005 | [5] 0.034

AP1G2 (UniProt O75843)
Sequence of UniProt O75843 (O75843 whole entry, looked up): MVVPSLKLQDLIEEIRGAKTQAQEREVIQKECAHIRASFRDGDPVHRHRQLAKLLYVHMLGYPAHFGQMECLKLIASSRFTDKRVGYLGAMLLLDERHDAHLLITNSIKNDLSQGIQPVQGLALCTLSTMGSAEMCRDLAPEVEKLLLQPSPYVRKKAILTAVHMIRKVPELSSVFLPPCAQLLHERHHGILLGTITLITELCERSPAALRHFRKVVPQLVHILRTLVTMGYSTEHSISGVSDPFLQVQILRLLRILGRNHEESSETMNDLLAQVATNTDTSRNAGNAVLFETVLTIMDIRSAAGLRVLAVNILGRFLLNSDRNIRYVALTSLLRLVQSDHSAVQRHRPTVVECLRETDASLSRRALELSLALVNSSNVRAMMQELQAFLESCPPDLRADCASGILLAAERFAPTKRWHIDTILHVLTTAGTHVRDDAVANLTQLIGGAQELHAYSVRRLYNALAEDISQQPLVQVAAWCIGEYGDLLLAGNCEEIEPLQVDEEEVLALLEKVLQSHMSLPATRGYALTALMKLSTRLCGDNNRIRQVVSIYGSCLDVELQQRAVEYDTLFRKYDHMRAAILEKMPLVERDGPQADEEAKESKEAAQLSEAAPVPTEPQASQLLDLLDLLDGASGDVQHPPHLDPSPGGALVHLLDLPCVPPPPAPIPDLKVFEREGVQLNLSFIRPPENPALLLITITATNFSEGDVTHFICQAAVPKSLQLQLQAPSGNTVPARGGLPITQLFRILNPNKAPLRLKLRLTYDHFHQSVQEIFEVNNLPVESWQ
inactive: [1] 0.082 | [2] -0.09 | [3] 0.016 | [4] 0.028 | [5] -0.099

AFF4 (UniProt Q9UHB7)
Sequence of UniProt Q9UHB7 (Q9UHB7 whole entry, looked up): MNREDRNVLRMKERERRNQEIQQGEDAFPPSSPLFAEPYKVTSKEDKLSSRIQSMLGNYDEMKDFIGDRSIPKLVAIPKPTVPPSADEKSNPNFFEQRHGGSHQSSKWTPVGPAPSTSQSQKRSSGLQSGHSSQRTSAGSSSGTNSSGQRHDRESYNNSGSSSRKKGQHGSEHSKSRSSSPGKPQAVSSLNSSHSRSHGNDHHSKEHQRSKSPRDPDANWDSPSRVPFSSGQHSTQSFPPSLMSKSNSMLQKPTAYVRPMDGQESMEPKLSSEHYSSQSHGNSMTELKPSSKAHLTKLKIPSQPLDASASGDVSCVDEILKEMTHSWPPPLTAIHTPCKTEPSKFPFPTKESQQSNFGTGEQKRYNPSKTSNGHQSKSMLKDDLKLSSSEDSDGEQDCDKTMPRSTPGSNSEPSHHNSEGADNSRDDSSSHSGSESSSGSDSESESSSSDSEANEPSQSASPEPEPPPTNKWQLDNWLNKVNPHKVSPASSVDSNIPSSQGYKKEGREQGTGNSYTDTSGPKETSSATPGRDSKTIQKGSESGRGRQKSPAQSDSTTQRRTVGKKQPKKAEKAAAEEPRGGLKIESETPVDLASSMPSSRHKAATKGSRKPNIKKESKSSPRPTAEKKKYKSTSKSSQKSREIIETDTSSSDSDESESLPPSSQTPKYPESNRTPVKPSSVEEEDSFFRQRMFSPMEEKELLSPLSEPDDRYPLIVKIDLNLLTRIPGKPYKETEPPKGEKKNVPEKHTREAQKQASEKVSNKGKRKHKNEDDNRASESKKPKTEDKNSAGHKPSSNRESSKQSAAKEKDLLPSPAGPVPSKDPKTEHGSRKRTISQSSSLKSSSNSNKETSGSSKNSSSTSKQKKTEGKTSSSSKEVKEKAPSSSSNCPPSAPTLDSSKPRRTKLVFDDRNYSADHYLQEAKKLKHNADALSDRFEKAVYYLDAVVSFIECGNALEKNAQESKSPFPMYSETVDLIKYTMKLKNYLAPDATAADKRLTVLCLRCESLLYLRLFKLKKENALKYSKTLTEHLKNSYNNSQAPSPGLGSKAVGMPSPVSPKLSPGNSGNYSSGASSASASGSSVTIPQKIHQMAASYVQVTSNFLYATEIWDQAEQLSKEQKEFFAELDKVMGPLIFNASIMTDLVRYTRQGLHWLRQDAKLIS
inactive: [2] -0.269 | [3] -0.081 | [4] -0.026 | [5] -0.052
active: [1] -0.362
